Screening results: PubChem BioAssay, National Center for Advancing Translational Sciences (NCATS)
KB-3-1 tox – kills parental KB-3-1 adenocarcinoma cells; KB-3-1 viability, CellTiter-Glo ATP luminescence, 72 h; Potency, µM (series often up to 46.1 µM), hits mostly cytotoxic; hit rate 1.4% among 400,000; also: nearly all actives have a fitted effect of over 60% in size
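Cells are dispensed, compounds pinned in, plates held at 37 °C for 72 h, then CellTiter-Glo is added and luminescence read after 10 minutes. Cell line: parental KB-3-1 in phenol-red-free DMEM, 10% FBS.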
ATXN2 expr inh – inhibitors of ATXN2 expression; HEK-293 ATXN2-luciferase reporter, luminescence, 24 h; Potency, µM (highest dose often 57 µM), most hits filed as inhibitors; hit rate 0.72% among 360,000; also: nearly all actives have a fitted effect of over 55% in size
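qHTS (up to 57 uM final) was run with 24 h compound exposure of reporter cells at 37 °C. Each well was multiplexed: SteadyGlo luminescence measured ATXN2-luciferase expression after a fluorogenic Gly-Phe-AFC viability readout (25 uM final).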
HT1080-NT tox – kills 2HG-producing HT-1080-NT fibrosarcoma cells. HT-1080-NT fibrosarcoma viability, CellTiter-Glo ATP luminescence, 48 h. Potency, µM (highest dose often 46.1 µM), most hits filed as cytotoxic. hit rate 1.6% among 360,000. AID 686970;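 also: NT is the 2HG producing partner of a matched IDH1 knockdown line; nearly all actives have a fitted effect of over 55% in size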
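Toxicity toward the 2HG-producing NT line was scored as %Activity, normalised to DMSO and no-cell wells, from CellTiter-Glo luminescence after 48 hours' treatment.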
KB-V1 MDR tox – kills drug-selected multidrug resistant KB-V1 cells | KB-V1 MDR cells viability, CellTiter-Glo, 72 h | Potency, µM (series often up to 46.1 µM), hits mostly cytotoxic | hit rate 3.4% among 400,000; also: nearly all actives have a fitted effect of over 60% in size
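KB-V1, DMEM (no phenol red) + 10% FBS; cpd pin-transferred, titration series; 72 h, 37 degrees C; CellTiter-Glo, luminescence. Data normalized, curve-fit.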
S2 tox – cell viability loss in ATXN counter-screen. S2 cells (HEK-293 line with an ATXN2-luciferase reporter) viability, CellTiter-Fluor protease fluorescence, 24 h. Potency, µM (series often up to 56.7 µM), hits mostly cytotoxic. hit rate 0.49% among 400,000. AID 651635; also: nearly all actives have a fitted effect of over 40% in size
HT1080 IDH1KD tx – toxicity to HT-1080 IDH1 knockdown cells (counter line) | HT-1080 IDH1 knockdown viability, ATP luminescence, 48 h | Potency, µM (doses to about 46.1 µM), actives largely listed as cytotoxic | hit rate 2% among 360,000
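After a 2 h attachment period, IDH1KD HT-1080 cells took pin-transferred compound for 48 h at 37 °C; ATP-based luminescence after 10 min room-temperature reagent incubation reported viability.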
Numbers stand for hits. Hits are enriched below; roughly 6.2% of the tested compounds scored in any of these assays. Calls follow the shape of the dose curve; as a rule, active = well fitted curve in the direction sought with a large enough effect; inconclusive = small, poorly fitted or top-dose-only effect, or another doubt; inactive = no such curve, though single readings can be large; an effect the other way counts as inactive or inconclusive.

For CC(C)C1C(=O)N(Cc2cn(Cc3ccco3)nn2)CCS(=O)(=O)N1Cc1ccc(-c2ccc(Cl)c(Cl)c2)cc1 (configuration not stated) the results were KB-3-1 tox inactive, ATXN2 expr inh inactive, HT1080-NT tox inconclusive, KB-V1 MDR tox 13µM, S2 tox inconclusive and HT1080 IDH1KD tx inconclusive.
`O=C(CNC(=O)OCc1ccccc1)NC1CCCCCCC1` gave KB-3-1 tox inactive, ATXN2 expr inh inactive, HT1080-NT tox inactive, KB-V1 MDR tox 18.4µM, S2 tox inactive and HT1080 IDH1KD tx inactive.
Screening CC(C)(C)NC(=O)NC(=O)CSc1ncc(C(F)(F)F)cc1Cl returned KB-3-1 tox inactive, ATXN2 expr inh inactive, HT1080-NT tox inactive, KB-V1 MDR tox 13µM, S2 tox inactive and HT1080 IDH1KD tx inactive.
For CCn1c(=S)[nH]c2sc3c(c2c1=O)CCCC3 the results were KB-3-1 tox inactive, HT1080-NT tox inactive, KB-V1 MDR tox inactive, S2 tox inactive and HT1080 IDH1KD tx inconclusive.
COc1ccc([C@H]2CC(=O)C[C@@H](CCn3cc(C)nn3)O2)cc1 was read as KB-3-1 tox inactive, ATXN2 expr inh inactive, HT1080-NT tox inactive, KB-V1 MDR tox inactive, S2 tox inactive and HT1080 IDH1KD tx inactive.
For Cc1cc(=O)c2ccccc2n1Cc1ccccc1 the results were KB-3-1 tox inactive, ATXN2 expr inh inconclusive, HT1080-NT tox inactive, KB-V1 MDR tox inconclusive, S2 tox inactive and HT1080 IDH1KD tx inconclusive.
Screening COc1ccccc1-n1nnnc1SCC(=O)Nc1ccccn1 returned KB-3-1 tox inactive, ATXN2 expr inh inactive, HT1080-NT tox inactive, KB-V1 MDR tox 16µM, S2 tox inactive and HT1080 IDH1KD tx inactive.
For COc1cc2c(cc1OC)C1=C(C#N)CC/C(=N\S(=O)(=O)c3cccc(Cl)c3)N1CC2 the results were KB-3-1 tox inconclusive, ATXN2 expr inh inactive, HT1080-NT tox inactive, KB-V1 MDR tox 16.4µM, S2 tox inactive and HT1080 IDH1KD tx inconclusive.
CCCCN(C)C(=O)CN1C(=O)c2cccnc2Oc2ccc(Cl)cc21 was read as KB-3-1 tox inactive and KB-V1 MDR tox inactive.
`COc1ccc(C(C)=O)cc1COC(=O)CCNS(=O)(=O)c1ccc(C)c(C)c1` gave KB-3-1 tox inactive, ATXN2 expr inh inactive, HT1080-NT tox inactive, KB-V1 MDR tox inactive, S2 tox inactive and HT1080 IDH1KD tx inactive.
For COc1nc(Nc2ccc(O)cc2)nc(OC(C(F)(F)F)C(F)(F)F)n1 the results were KB-3-1 tox inconclusive, ATXN2 expr inh inactive, HT1080-NT tox inactive, KB-V1 MDR tox inactive, S2 tox inactive and HT1080 IDH1KD tx inactive.
For COc1ccc(NC(=O)C(C)N2c3cccc4cccc(c34)S2(=O)=O)cc1OC (configuration not stated) the results were KB-3-1 tox 18µM, ATXN2 expr inh inconclusive, HT1080-NT tox inconclusive, KB-V1 MDR tox 5.2µM, S2 tox inconclusive and HT1080 IDH1KD tx inconclusive.
Screening COC(=O)C1CCN(C(=O)c2ccc(Cl)c(S(=O)(=O)NCc3cccnc3)c2)CC1 returned KB-3-1 tox inactive, ATXN2 expr inh inactive, HT1080-NT tox inactive, KB-V1 MDR tox inactive, S2 tox inactive and HT1080 IDH1KD tx inactive.
CCN1CCN(c2nc3c(S(=O)(=O)c4ccc(C)cc4)nnn3c3ccsc23)CC1 was read as KB-3-1 tox inactive and KB-V1 MDR tox inactive.
For CCCCCc1c(-c2ccc(OC)cc2)ncn1CCc1ccccc1OC the results were KB-3-1 tox inconclusive, ATXN2 expr inh inconclusive, HT1080-NT tox 20.6µM, KB-V1 MDR tox 10.3µM and HT1080 IDH1KD tx 16.4µM.
Screening CN1CCN(Cc2cc(COCc3ccccc3)c3cccnc3c2O)CC1 returned KB-3-1 tox inconclusive, ATXN2 expr inh 3.98µM, HT1080-NT tox inconclusive, KB-V1 MDR tox inconclusive, S2 tox inconclusive and HT1080 IDH1KD tx inconclusive.
`CN(NS(=O)(=O)c1ccc(Br)cc1)c1nc(C(F)(F)F)nc2ccccc12` gave KB-3-1 tox inconclusive, ATXN2 expr inh inconclusive, HT1080-NT tox inconclusive, KB-V1 MDR tox inconclusive, S2 tox inactive and HT1080 IDH1KD tx 18µM.
CC1CCCC(NC(=O)CC2Nc3ccccc3NC2=O)C1C (configuration not stated) was read as KB-3-1 tox inactive, ATXN2 expr inh inactive, HT1080-NT tox inactive, KB-V1 MDR tox 16.4µM, S2 tox inactive and HT1080 IDH1KD tx inactive.
Screening Cc1cc(C(=O)NCC2CCC3(CCN(Cc4cccc(F)c4F)CC3)O2)n(C)n1 (configuration not stated) returned S2 tox inactive.
Brc1ccc(/C=C2\C=Cc3ccccc32)cc1 was read as KB-3-1 tox inactive and KB-V1 MDR tox inactive.
`CCCOc1ccc(-c2nonc2NC(=O)c2oc3ccc(Cl)cc3c2C)cc1OCCC` gave KB-3-1 tox inactive, ATXN2 expr inh inactive, KB-V1 MDR tox inactive and S2 tox inactive.
Screening O=C(Nc1ccc2c(c1)OCO2)c1cc(C2CC2)on1 returned KB-3-1 tox inconclusive, ATXN2 expr inh inactive, HT1080-NT tox inconclusive, KB-V1 MDR tox inactive, S2 tox inconclusive and HT1080 IDH1KD tx 8.2µM.
COc1ccc(OC)c(CN2CCOc3ccc(C(O)c4cccnc4)cc3C2)c1 (configuration not stated) was read as S2 tox inactive.
CN(C)c1ccc(/C=C/c2ccccn2)cc1 was read as KB-3-1 tox inconclusive and KB-V1 MDR tox inactive.
Screening O=C(c1ccco1)c1nnn(Cc2ccccc2)c1-c1ccccc1 returned KB-3-1 tox inactive, ATXN2 expr inh inactive, HT1080-NT tox inactive, KB-V1 MDR tox 23µM, S2 tox inactive and HT1080 IDH1KD tx inconclusive.
CC(C)(C)OC(=O)N1CCC(c2c(C(=O)NCC3CCN(C4CCCC4)C3)cnn2-c2ccc(F)cc2)CC1 (configuration not stated) was read as KB-3-1 tox inactive, ATXN2 expr inh inactive, HT1080-NT tox inactive, KB-V1 MDR tox inconclusive, S2 tox inactive and HT1080 IDH1KD tx inactive.
O=C(Nc1cccc(F)c1)c1ccc(Cn2cc([N+](=O)[O-])cn2)o1 was read as KB-3-1 tox inactive, ATXN2 expr inh inactive, HT1080-NT tox inactive, KB-V1 MDR tox 13µM, S2 tox inactive and HT1080 IDH1KD tx inactive.
Screening COc1cccc(/C=N/n2c(-c3ccco3)nc3ccccc3c2=O)c1 returned KB-3-1 tox inactive, ATXN2 expr inh inactive, HT1080-NT tox inactive, KB-V1 MDR tox 2.6µM, S2 tox inactive and HT1080 IDH1KD tx inactive.
Screening COc1ccc(C(=O)NCCn2cc(SCC(=O)Nc3ccccc3)c3ccccc32)cc1OC returned KB-3-1 tox inactive, ATXN2 expr inh inactive, KB-V1 MDR tox inactive and S2 tox inconclusive.
Screening CC(=O)OCC(=O)[C@@]12OC(C)(C)O[C@H]1C[C@H]1[C@@H]3C[C@H](F)C4=CC(=O)C=C[C@]4(C)[C@@]3(F)[C@@H](O)C[C@@]12C returned ATXN2 expr inh inactive.
